Bioassay records deposited in PubChem BioAssay by several laboratories.
A selection: hits, their analogues and other compounds. The true share with any hit is near 6.9%.
SKKanGAS inh = inhibitors of SKKanGAS S. pyogenes growth in kanamycin (SK-promoter or general growth effect) | BacTiter-Glo, 6 h | inhibition, % at 7.5 µM | 300,000 tested, 1.3% active;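 active = mean replicate score, as percent of positive control median, at least 50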;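 note: strain carries kanamycin resistance gene driven by streptokinase promoter and grows in 40 µg/ml kanamycin; loss of luminescence reflects streptokinase promoter inhibition or plain growth inhibition; 0% = median of DMSO wells and 100% = positive control at its reference dose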
Beta apoptosis = beta cell apoptosis inhibition; 300,000 tested, 0.8% active; protection from apoptosis, % (concentration not given with the values); INS-1E cytokine-induced death, ATP luminescence, 48 h; percent of positive-control rescue, neutral wells zero;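 active = Every replicate reaches about 75%, or at least half do and their mean reaches it too, limit read from the data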;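 note: 0% = cytokine-treated negative control wells and 100% = positive control rescue; higher means more ATP so stronger rescue from cytokine killing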
GRIN3A LBD mod = modulators (binders) of human NR3A ligand-binding domain; 340,000 tested, 2.5% active; AID 1259313; Tm shift relative to glycine control, % at 25 µM; NR3A LBD differential scanning fluorimetry, Tm shift; 0% = protein alone, 100% = glycine-bound protein;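 active = melting temperature shift of at least 10% of the positive control shift, at one fixed dose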
Mdm2 MdmX PPI = disrupts the human Mdm2-MdmX interaction. O15151+Q00987. SaOS-2 split-luciferase Mdm2/MdmX complementation, luminescence. inhibition, % at 8 µM. 330,000 tested, 3% active. AID 485346;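 active = inhibition of at least 50% at 8 µM in the primary screen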
MPTP block = permeability transition pore inhibition | isolated mouse mitochondria, Ca2+ swelling absorbance, 30 min | inhibition, % at 10 µM | 360,000 tested, 1.4% active;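 active = inhibition of 50% or more, scaled per plate between neutral and stimulator controls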;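 note: 0% = DMSO wells given calcium and 100% = 1 mM EGTA wells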
CSC inhib = blocks cancer stem cells; cancer stem cell-like cells viability, luminescence; inhibition, % at 7.5 µM; 300,000 tested, 1.1% active; AID 2717; in the data active = inhibition above about 75%; tested in HMLE shEcad cells
Rh123 counter = mitochondrial membrane potential, counter-screen; shares compounds with MPTP block; inhibition, % at 10 µM; 5,000 tested, 78% active; isolated mitochondria, Rhodamine 123 fluorescence; in the data active = inhibition above about 22%;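 note: 0% = DMSO vehicle and 100% = positive control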
MPTP swell DR = MPTP inhibition, dose response swelling confirmation. IC50, µM. 780 tested, 58% active. AID 651561. shares compounds with MPTP block. isolated mitochondria swelling, absorbance; in the data active = IC50 below about 20 µM
MPTP counter DR = counter-screen for mitochondrial permeability transition pore inhibitors, dose response; AID 651564; 780 tested, 49% active; IC50, µM; shares compounds with MPTP block; isolated mitochondria counterscreen, fluorescence read-out; in the data active = IC50 below about 80 µM
Starred values were filed as active, the others as inactive; i = inactive; nt = no result shown.

SMILES	SKKanGAS inh	Beta apoptosis	GRIN3A LBD mod	Mdm2 MdmX PPI	MPTP block	CSC inhib	Rh123 counter	others
O=C(Nc1cccc2c1[nH]c1ccccc12)C(F)(F)F	-1	4	-11	18	99*	28	87*
NC1=NC[C@@H](Cc2ccc(O)cc2)N1CCCCC1CCCCC1	9	57	-2	41	60*	23	5	MPTP swell DR=9.6*;MPTP counter DR=24*
Cc1ccc(C(=O)Nc2ccc(Cc3ccncc3)cc2)cc1[N+](=O)[O-]	-4	2	-11	31	99*	23	64*
CCOC(=O)C(N=Nc1nn[nH]n1)C(C)=O (centres undefined)	nt	nt	nt	nt	-1	nt	nt
NNC(=O)c1cc2c(N3CCC(Cc4ccccc4)CC3)ncnc2s1	13	7	-7	18	89*	17	59*
CC(=O)c1cccc(S(=O)(=O)Nc2ccc3nc(C)sc3c2)c1	-3	17	0	17	91*	-2	57*
N#C/C(=N\Nc1ccc([N+](=O)[O-])cc1)C(N)=S	27	39	9	-4	86*	35	62*
Cc1ccsc1/C=N/NC(=O)c1ccc([N+](=O)[O-])cc1	-5	24	2	-8	0	-4	nt
CCCCNCCOCCOc1ccccc1-c1ccccc1	-5	-4	2	10	83*	40	-4	MPTP swell DR=i;MPTP counter DR=>80
Cc1ccc(CNc2nc(C)nc3sc4c(c23)CCC4)cc1	17	71	-2	-4	62*	9	81*
O=C(Nc1ccccc1O)C(c1ccccc1)c1ccccc1	18	94*	-15	7	83*	3	83*
COC(=O)C[C@H](NC(=O)Cn1cnc2c(SC)nc(N)nc21)C(=O)OC	nt	-5	0	-15	0	1	nt
CC(=O)NC(c1cc(Cl)c2ccccc2c1O)C(C)C (centres undefined)	nt	2	1	7	1	24	nt
Cc1cc(OC(=O)c2c(C)cc(OC(=O)c3c(C)cc(O)cc3O)cc2O)cc(O)c1C(=O)O	23	-5	3	21	72*	0	67*
CCOc1nc2cnccc2n(CC(=O)Nc2ccc(C)c(C)c2)c1=O	-3	-4	3	6	-4	-1	nt
Cc1ccc(S(=O)(=O)CNC(=S)c2cccc(Cl)c2)cc1	33	-10	0	-5	77*	1	83*
CN(C)CCCNC(=O)C(=O)Nc1ccc2c(c1)N(S(=O)(=O)c1cccs1)CCC2	19	11	-2	5	-1	nt	nt
Cn1cc(C(=O)N/N=C/c2cccs2)c2ccccc21	-4	0	-7	2	8	9	nt
CCOc1ccc(S(=O)(=O)NCC(=O)NC2CCCCC2)cc1	nt	-2	1	14	-1	-4	nt
O=C(CONS(=O)(=O)c1ccc(Cl)cc1)NCCNc1ncc(C(F)(F)F)cc1Cl	5	4	-19	-10	70*	38	77*
CCOC(=O)c1c(NC(=O)CSc2nc3ccccc3s2)sc(C(C)=O)c1C	3	-2	-1	29	86*	-6	50*
O=C1C=C(Nc2ccccc2C(=O)O)c2ccccc2C1=O	3	8	0	-14	10	52	nt
Cc1ccc(Nc2cc(C)nc(-c3ccccc3)n2)cc1	-6	-4	0	-66	1	23	nt
Cc1ccc(-c2cc(C(=O)Nc3cnn(C45CC6CC(CC(C6)C4)C5)c3)no2)cc1	4	5	-3	6	3	-11	nt
Cc1ccccc1CN1C[C@@H]2C[C@@H](c3cnc(N4CCOCC4)s3)N3CCC[C@@]23C1=O	10	-2	0	28	0	-24	nt
SMILES	SKKanGAS inh	Beta apoptosis	GRIN3A LBD mod	Mdm2 MdmX PPI	MPTP block	CSC inhib	Rh123 counter	others
O=C(CN1C(=O)NC2(CCCC2)C1=O)OCc1ccc(Cl)cc1Cl	11	1	0	17	-2	-17	nt
CNC(=O)CN(c1ccc(Oc2ccccc2)cc1)S(=O)(=O)c1ccc(C)cc1	-1	nt	2	18	1	-7	nt
CC(=O)Nc1nc2c(ccc3ccccc32)s1	4	4	-1	5	-1	2	nt
COc1ccc(-c2cc3c(=O)n(CC(=O)NCc4cccnc4)ncn3n2)cc1	-5	-6	-3	0	-1	-4	nt
N=c1c(C(=O)NC2CCCCC2)cc2c(=O)n3ccccc3nc2n1Cc1cccnc1	3	11	0	-4	1	3	nt
Cc1c(S(=O)(=O)N2CCN(c3ccccc3)CC2)c(=O)n(C)c(=O)n1C	-16	-7	0	-18	-2	-9	nt
CN1CCN(S(=O)(=O)c2ccc(N(C)Cc3cccc(F)c3)nc2)CC1	nt	1	-2	20	-1	2	nt
Cn1c(C(=O)NCC2CCCO2)cc2c(=O)n(C)c3ccccc3c21 (centres undefined)	-14	1	0	0	-2	4	nt
Fc1ccc(CNC(=S)Nc2ccc(OC(F)F)cc2)cc1	-5	-9	-2	4	76*	-1	96*
O=C(NC(NC(=S)N1CCOCC1)C(Cl)(Cl)Cl)c1ccc(Cl)cc1 (centres undefined)	-2	-1	4	22	67*	13	83*
COc1ccc(C(=O)Nn2c(C)nc3ccccc3c2=O)cc1	0	1	0	0	0	2	nt
CCOc1ccc(S(=O)(=O)Nc2cnc3ccccc3c2)cc1	-2	39	-2	-4	87*	nt	90*
CC1CCN(S(=O)(=O)c2nnc(NC(=O)c3cccc(Cl)c3)s2)CC1	28	28	14*	37	83*	22	79*
O=C1c2ccccc2C(=O)N1c1ccc(Cc2ccncc2)cc1	3	-4	0	9	54*	-8	16	MPTP swell DR=i;MPTP counter DR=27*
CCCSc1nnc(NC(=O)Nc2ccccc2)s1	12	32	2	-66	90*	41	78*
Cc1oc(C(C)(C)C)cc1C(=O)NC1CCN(Cc2ccccc2)CC1	-2	4	1	10	-1	16	nt
CC1(C)CC(NC(=O)c2cc(S(=O)(=O)N3CCOCC3)c(Cl)cc2Cl)CC(C)(C)N1	-8	-5	0	13	1	27	nt
Cc1cccc(OCC(=O)Nc2ccncc2)c1C	-4	nt	0	10	82*	-3	87*
CN1CCN(c2ccccc2NC(=O)C(Cc2ccccc2)n2cccc2)CC1 (centres undefined)	3	15	-3	25	81*	7	-12	MPTP swell DR=i;MPTP counter DR=>80
CCN(CC)C(=O)CSc1nc2ccccc2c(=O)[nH]1	-4	1	0	-4	66*	-7	-1	MPTP swell DR=>100;MPTP counter DR=>80
c1ccc2c(c1)ncn2CCCCOc1ccc2c(c1)CCC2	0	91*	0	14	88*	0	96*
